From PubChem BioAssay (NCATS)
Inconclusive results are not listed. Values without a mark were called inactive. Calls come from the whole dose curve; as a rule, active = well fitted curve in the direction sought with a large enough effect; inconclusive = small, poorly fitted or top-dose-only effect, or another doubt; inactive = no such curve, though single readings can be large or run the other way.

Each compound was assayed against Thioredoxin reductase 1, cytoplasmic (Rattus norvegicus) (UniProt O89049) (assay: qHTS Assay for Substrates of Mammalian Selenoprotein Thioredoxin Reductase 1 (TrxR1) (AID 488772; note: 0% is about no effect)). Conditions: purified TrxR1, NADPH consumption substrate assay; series mostly up to 57.1 µM; activity change, negative = NADPH consumption: at the top concentration.
Thioredoxin reductase 1, cytoplasmic (Rattus norvegicus), sequence (O89049 whole entry, looked up): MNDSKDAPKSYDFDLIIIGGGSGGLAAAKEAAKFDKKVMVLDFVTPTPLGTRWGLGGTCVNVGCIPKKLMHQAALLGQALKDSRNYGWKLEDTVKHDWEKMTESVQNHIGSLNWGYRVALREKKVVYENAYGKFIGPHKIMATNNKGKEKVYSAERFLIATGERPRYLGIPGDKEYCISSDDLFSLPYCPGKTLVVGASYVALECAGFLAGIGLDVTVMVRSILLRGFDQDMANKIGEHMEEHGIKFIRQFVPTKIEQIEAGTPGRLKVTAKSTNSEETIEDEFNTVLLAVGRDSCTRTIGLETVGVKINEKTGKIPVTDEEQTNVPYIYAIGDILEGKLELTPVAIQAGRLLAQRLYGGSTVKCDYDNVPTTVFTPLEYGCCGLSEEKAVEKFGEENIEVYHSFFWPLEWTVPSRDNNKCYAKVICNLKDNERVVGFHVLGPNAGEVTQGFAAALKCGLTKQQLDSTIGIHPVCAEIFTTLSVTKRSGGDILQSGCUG
From the text: The selenoprotein thioredoxin reductase (TrxR; EC 1.8.1.9) is a FAD containing homodimeric pyridine nucleotide-disulfide oxidoreductase with many cellular roles. Together with NADPH and its prime substrate thioredoxin (Trx), the enzyme forms the core of the Trx system. The mammalian Trx system exerts a wide spectrum of functions including redox regulation, antioxidant defense, regulation of transcription factors as well as support of cell growth and replication. Many of these functions involve the reduction of Trx, which may subsequently reduce a number of different substrates including ribonucleotide reductase, peroxiredoxins or NFkB. Mammalian TrxR itself also has a broad substrate specificity, reducing both protein and non-protein substrates, including low molecular weight compounds such as dehydroascorbate, lipoic acid, ubiquinone, and juglone. In addition, several drugs in clinical use for anticancer treatment are indeed known to target TrxR1.
This BioAssay is a validation of an NADPH fluorescence-based, dual-purpose qHTS rTrxR1 assay designed to find potential inhibitors and substrates of rTrxR1. For this particular BioAssay, actives are potential substrates. See related BioAssay for inhibitors data deposition.
Assay protocol: 2 uL of reagents (buffer in column 4 as negative control and 90 nM rTrxR1 in columns 1-3 and 5-48) were dispensed into Greiner black solid-bottom 1,536-well assay plates, followed by 1 uL of NADPH (400 uM final concentration) to each well. The plates were centrifuged at 1000 rpm for 15 seconds and subsequently incubated for 5 min at room temperature (~22 deg C) to allow for rTrxR1 reduction. Compounds (23 nL) were then transferred via Kalypsys pin tool equipped with 1536-pin array (10 nL slotted pins, V&P Scientific, San Diego, CA). In addition, a duplicate 2-fold serial dilution of the control compounds auranofin, a known gold-based TrxR1 inhibitor, and juglone (5-hydroxy-1,4-naphthoquinone), a natural TrxR1 substrate, were pin-transferred to columns 2 and 3, respectively. After incubation for 15 min at room temperature (~22 deg C), 1 uL of selenite (400 uM final concentration) were dispensed to each well. The plate was immediately transferred to a ViewLux high-throughput CCD imager (PerkinElmer), wherein kinetic measurements of NADPH fluorescence (Ex 340 nm, Em 450 nm) were acquired (8 minute kinetic read, see Table 1). Read 1 was utilized to assess the capacity of a compound to serve as an rTrxR1 substrate, i.e. a decrease in NADPH fluorescence compared to the no-compound background is an indication of a substrate behavior for that particular compound. For inhibitory activity of a compound, delta values, computed as the difference in fluorescence intensity between the first and last reads of an 8-minute time kinetic window, were used. All reagents were diluted in an assay buffer consisting of 50 mM Tris-HCl, pH 7.5, 2 mM EDTA, and 0.01% Tween-20.
Throughout the screen, reagent bottle and all liquid lines were made light-tight to minimize reagent degradation. All screening operations were performed on a fully integrated robotic system (Kalypsys, San Diego, CA) containing one RX-130 and two RX-90 anthropomorphic robotic arms (Staubli, Duncan, SC). Library plates were screened starting from the lowest and proceeding to the highest concentration, and a 'double-pinning' step of the highest concentration was required to access higher concentrations of compounds. Vehicle-only plates, with DMSO being pin-transferred to the columns 5-48, were inserted uniformly at the beginning and the end of each library in order to monitor and record any shifts in the background, which can be affected by reagent dispensers or loss in enzyme activity over time. Screening data were corrected, normalized, and concentration-effect relationships were derived by using publicly-available curve fitting algorithms developed in-house (http://ncgc.nih.gov/pub/openhts).

Going from `N#C/C(=C\c1c[nH]c2ccccc12)C(=O)c1ccc(O)c(O)c1` to `Oc1ccccc1O`, the “activity change, negative = NADPH consumption” value (shortened to “activity change”) rises from -9.12% to -2.47%.

First: NC(=S)NCCC[C@H](N)C(=O)O
Second: O=C(O)CNC(=O)C(CS)Cc1ccccc1 (stereo not given)
The “activity change” value of the first is lower: -9.44% for the first, -4.65% for the second.

Going from `Cc1cc(NC(=O)Nc2ccc3c(ccn3C)c2)sn1` to `COc1ccc(NC(=O)/C=C/c2ccc(Cl)cc2)cc1`, the “activity change” value falls from -9.91% to -11%.

Compared with `CNCC[C@H](Oc1ccc(C(F)(F)F)cc1)c1ccccc1`, `CC(COc1ccc(/C=C/c2ccccc2)cc1)[N+](C)(C)C` (stereo not given) is lower in “activity change” value: 4.65% for the first, -2.15% for the second.

Going from `Cc1cc(NC2CCCCC2)nc(-n2nc(C)cc2C)n1` to `Nc1nc(Cl)nc2c1ncn2[C@@H]1O[C@H](CO)[C@@H](O)[C@H]1O`, the “activity change” value falls from -5.79% to -8.59%.

Compared with `O=C1/C(=C/c2ccsc2)CC/C1=C\c1cccs1`, `CC(=O)/C=C1\C(=O)N(C)c2ccccc21` is higher in “activity change” value: -7.05% for the first, -4.65% for the second.

Going from `OC[C@H]1O[C@@H](n2cnc3c(Nc4ccccc4)ncnc32)[C@H](O)[C@@H]1O` to `Nc1ncnc2c1ncn2[C@@H]1O[C@H](COP(=O)(O)CP(=O)(O)OP(=O)(O)O)[C@@H](O)[C@H]1O`, the “activity change” value falls from 2.04% to -12%.

Compared with `CSc1nc(N)c2ncn([C@@H]3O[C@H](COP(=O)(O)OP(=O)(O)OP(=O)(O)O)[C@@H](O)[C@H]3O)c2n1`, `CCN(CC)c1ncnc2c1ncn2[C@@H]1O[C@H](COP(=O)(O)OP(=O)(O)C(Br)(Br)P(=O)(O)O)[C@@H](O)[C@H]1O` is lower in “activity change” value: 3.97% for the first, -2.57% for the second.

Going from `NS(=O)(=O)C#Cc1ccccc1` to `Cn1c(=O)c2[nH]c(-c3ccccc3)nc2n(C)c1=O`, the “activity change” value rises from -4.71% to -0.448%.

Compared with `CSc1ccccc1N1CCN(CCCCCC(=O)NC2CCCc3ccccc32)CC1` (stereo not given), `COc1ccccc1N1CCN(CCN(C(=O)c2ccc(I)cc2)c2ccccn2)CC1` is higher in “activity change” value: -10.6% for the first, -9.87% for the second.

First: CCCC1(C)C(C#N)(C#N)C1(C#N)C#N
Second: CCCn1c(=O)c2[nH]c(-c3ccc(OCC(=O)NCCN)cc3)nc2n(CCC)c1=O
The “activity change” value of the first is lower: -0.658% for the first, 40.5% for the second.

Going from `CN1CCc2ccccc2Cc2[nH]c3ccccc3c2CC1` to `COC(=O)c1c(C)[nH]c(C)c1C(=O)c1ccccc1Cc1ccccc1`, the “activity change” value falls from -5.05% to -9.23%.

First: Oc1cc2c(cc1O)CN(C(=S)NCCc1ccc(Cl)cc1)CCC2
Second: Cc1ccc(O)c(N=Nc2ccccc2)n1
The “activity change” value of the first is higher: -3.63% for the first, -4.33% for the second.

First: O=C1NC(O)=NC1(c1ccccc1)c1ccccc1
Second: CC(C)NCC(O)COc1cccc2ccccc12 (stereo not given)
The “activity change” value of the first is lower: -10.2% for the first, -8.95% for the second.

Compared with `CCCCCCCCCCCCCCCC(=O)NCC(COP(=O)([O-])OCC[N+](C)(C)C)OCC` (stereo not given), `NCCCCCCCCCCN` is lower in “activity change” value: 1.98% for the first, -8.7% for the second.

First: O=C(O)CCCC[C@@H]1CCSS1
Second: O=C(O)[C@@H]1C[C@@H](C(=O)O)N1
The “activity change” value of the first is lower: -7.72% for the first, -3.97% for the second.

Compared with `CC(=O)N[C@H](C(=O)O)C(C)(C)SN=O`, `O=P(O)(O)C(Cl)(Cl)P(=O)(O)O` is higher in “activity change” value: -7.99% for the first, -4.6% for the second.

Compared with `S=C(S)OC1CC2CC1C1CCCC21` (stereo not given), `C=C[C@H]1CN2CC[C@@H]1C[C@@H]2[C@@H](O)c1ccnc2ccc(OC)cc12` is higher in “activity change” value: -3.47% for the first, -1.21% for the second.

First: CC(C)(C)c1ccc(S(=O)(=O)/C=C/C#N)cc1
Second: CN1CCC[C@H]1c1cccnc1
The “activity change” value of the first is lower: -3.77% for the first, 1.26% for the second.

First: CC1OC1P(=O)(O)O (stereo not given)
Second: O=c1[nH]c2cc(Cl)c(Cl)cc2[nH]c1=O
The “activity change” value of the first is lower: -0.848% for the first, 34% for the second.
